# Test results from publication PMC8384837, “Expanding the binding specificity for RNA recognition by a PUF domain”.
# Legend:
# Assay in all cases: yeast three-hybrid, YBZ-1, SC-Leu-His + 0.5 mM 3-AT, 4 days
# Conditions in all cases: tags: N-Gal4 AD-HA kept; label: inside an RPR1-promoter hybrid RNA with tandem MS2 sites; ssRNA
# PUM1 PUF domain R4-WAT = PUM1 PUF domain R4-WAT (Homo sapiens, UniProt Q14671 828-1176, N971W;H972A;Q975T)
# Outline: (§1)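 A centromeric plasmid in strain YBZ-1 co-expressed Pumilio-1 PUF domain libraries, randomized at the three base-contacting residues of each repeat, with matching RNA elements; the strain carries a LexA–MS2 coat fusion and a HIS3 reporter. After four days on SC-Leu (input) or SC-Leu-His + 0.5 mM 3-AT (selection), the repeat regions were PCR-amplified and Illumina-sequenced. The interaction score is the log change in variant frequency from input to selection, using log2 and a pseudocount of 1 where absent.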
# PUM1 PUF domain R4-SMR = PUM1 PUF domain R4-SMR (Homo sapiens, UniProt Q14671 828-1176, N971S;H972M;Q975R)
# Outline: as §1
# PUM1 PUF domain R4-CCM = PUM1 PUF domain R4-CCM (Homo sapiens, UniProt Q14671 828-1176, N971C;H972C;Q975M)
# Outline: as §1
# PUM1 PUF domain R5-KYG = PUM1 PUF domain R5-KYG (Homo sapiens, UniProt Q14671 828-1176, C1007K;R1008Y;Q1011G)
# Sequence of PUM1 PUF domain R5-KYG (Q14671 828-1176 C1007K/R1008Y/Q1011G): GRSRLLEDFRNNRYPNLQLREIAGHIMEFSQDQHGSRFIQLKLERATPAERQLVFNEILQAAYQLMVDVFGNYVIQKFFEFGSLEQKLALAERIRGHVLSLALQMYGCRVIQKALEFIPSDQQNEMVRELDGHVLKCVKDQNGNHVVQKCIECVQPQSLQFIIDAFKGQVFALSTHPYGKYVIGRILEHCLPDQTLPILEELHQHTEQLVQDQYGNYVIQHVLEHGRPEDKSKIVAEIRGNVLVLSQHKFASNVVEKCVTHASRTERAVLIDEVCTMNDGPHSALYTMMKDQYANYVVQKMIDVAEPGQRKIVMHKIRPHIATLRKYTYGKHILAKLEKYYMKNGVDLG
# Outline: as §1
# PUM1 PUF domain R5-DFG = PUM1 PUF domain R5-DFG (Homo sapiens, UniProt Q14671 828-1176, C1007D;R1008F;Q1011G)
# Outline: as §1
# PUM1 PUF domain R3-YCV = PUM1 PUF domain R3-YCV (Homo sapiens, UniProt Q14671 828-1176, C935Y;R936C;Q939V)
# Outline: as §1
# PUM1 PUF domain R5-SNG = PUM1 PUF domain R5-SNG (Homo sapiens, UniProt Q14671 828-1176, C1007S;R1008N;Q1011G)
# Outline: as §1
# PUM1 PUF domain R8-KWL = PUM1 PUF domain R8-KWL (Homo sapiens, UniProt Q14671 828-1176, N1122K;Y1123W;Q1126L)
# Outline: as §1
# PUM1 PUF domain R1-KRD = PUM1 PUF domain R1-KRD (Homo sapiens, UniProt Q14671 828-1176, S863K;Q867D)
# Outline: as §1
# PUM1 PUF domain R1-HRR = PUM1 PUF domain R1-HRR (Homo sapiens, UniProt Q14671 828-1176, S863H;Q867R)
# Outline: as §1
# PUM1 PUF domain R1-NGR = PUM1 PUF domain R1-NGR (Homo sapiens, UniProt Q14671 828-1176, S863N;R864G;Q867R)
# Outline: as §1
sequence,measurement,setting,value
GGCUAGAACUAGUGGAUCCCCCGGCGCCCGGCGGCUCGAGCCCGGGUAAGUGUACAUAGUCUGCAUGCCGCCGGGCGCCAUGCCUGCAGGUCGACUCUAGAAAACAUG,binding signal,PUM1 PUF domain R4-WAT,2.53 log2 enrichment (interaction score)
same,binding signal,PUM1 PUF domain R4-SMR,2.97 log2 enrichment (interaction score)
GGCUAGAACUAGUGGAUCCCCCGGCGCCCGGCGGCUCGAGCCCGGGUAAGUGUAUAUAGUCUGCAUGCCGCCGGGCGCCAUGCCUGCAGGUCGACUCUAGAAAACAUG,binding signal,PUM1 PUF domain R4-CCM,2.39 log2 enrichment (interaction score)
GGCUAGAACUAGUGGAUCCCCCGGCGCCCGGCGGCUCGAGCCCGGGUAAGUGUCAAUAGUCUGCAUGCCGCCGGGCGCCAUGCCUGCAGGUCGACUCUAGAAAACAUG,binding signal,PUM1 PUF domain R5-KYG,5.55 log2 enrichment (interaction score)
same,binding signal,PUM1 PUF domain R5-DFG,2 log2 enrichment (interaction score)
GGCUAGAACUAGUGGAUCCCCCGGCGCCCGGCGGCUCGAGCCCGGGUAAGUGUAAGUAGUCUGCAUGCCGCCGGGCGCCAUGCCUGCAGGUCGACUCUAGAAAACAUG,binding signal,PUM1 PUF domain R3-YCV,2.69 log2 enrichment (interaction score)
GGCUAGAACUAGUGGAUCCCCCGGCGCCCGGCGGCUCGAGCCCGGGUAAGUGUUAAUAGUCUGCAUGCCGCCGGGCGCCAUGCCUGCAGGUCGACUCUAGAAAACAUG,binding signal,PUM1 PUF domain R5-SNG,3.2 log2 enrichment (interaction score)
same,binding signal,PUM1 PUF domain R5-DFG,6.17 log2 enrichment (interaction score)
GGCUAGAACUAGUGGAUCCCCCGGCGCCCGGCGGCUCGAGCCCGGGUAAGUGUGAAUAGUCUGCAUGCCGCCGGGCGCCAUGCCUGCAGGUCGACUCUAGAAAACAUG,binding signal,PUM1 PUF domain R5-KYG,2.74 log2 enrichment (interaction score)
GGCUAGAACUAGUGGAUCCCCCGGCGCCCGGCGGCUCGAGCCCGGGUAAGCGUAAAUAGUCUGCAUGCCGCCGGGCGCCAUGCCUGCAGGUCGACUCUAGAAAACAUG,binding signal,PUM1 PUF domain R8-KWL,5.91 log2 enrichment (interaction score)
GGCUAGAACUAGUGGAUCCCCCGGCGCCCGGCGGCUCGAGCCCGGGUAAGUGUAAAUCGUCUGCAUGCCGCCGGGCGCCAUGCCUGCAGGUCGACUCUAGAAAACAUG,binding signal,PUM1 PUF domain R1-KRD,3.37 log2 enrichment (interaction score)
same,binding signal,PUM1 PUF domain R1-HRR,2.84 log2 enrichment (interaction score)
same,binding signal,PUM1 PUF domain R1-NGR,4.09 log2 enrichment (interaction score)
